# Laboratory results from PubChem BioAssay (NCATS).
# Records with an inconclusive call do not appear. Activity calls are given as the source filed them. Calls follow the shape of the dose curve; as a rule, active = well fitted cell-killing curve with a large enough effect; inconclusive = small, poorly fitted or top-dose-only effect; inactive = no such curve, though single readings can be large or run the other way.
# Test: qHTS of pediatric cancer cell lines to identify multiple opportunities for drug repurposing: Primary screen for Rh41 cells (AID 1347108); also: nearly all actives have a fitted effect of over 70% in size;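 as to activity change, negative = cytotoxic: luminescence drop marks cytotoxic hits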
# Details: Rh41 rhabdomyosarcoma viability, CellTiter-Glo luminescence, 48 h; series mostly up to 46 µM; activity change, negative = cytotoxic: at the top concentration
# Procedure, shortened: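 Cells seeded at 500-1,000 cells/well in growth media, rested 5 hours at 37 degrees C, 5% CO2, then dosed; MIPE compounds at 11-point (from 0.78 nM) and NPC at 8-point (from 0.59 nM) final concentrations. Viability by CellTiter-Glo luminescence after 48 hours.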
# Potency is read from the fitted curve at half-maximal effect.
Compound,"activity change, negative = cytotoxic",Potency
NC[C@@H]1O[C@@H](O[C@H]2[C@@H](O)[C@H](O[C@@H]3[C@@H](O)[C@@H](N)C[C@H](N)[C@H]3O[C@H]3O[C@H](CN)[C@@H](O)[C@@H](O)[C@H]3N)O[C@H]2CO)[C@H](N)[C@@H](O)[C@@H]1O,24.3% (inactive),
O=C(O)C(O)Cc1ccc(O)c(O)c1 (stereo not given),-5.97% (inactive),
C[C@]12CC[C@@H]3c4ccc(O)cc4CC[C@H]3[C@H]1C[C@@H](O)[C@H]2O,18.5% (inactive),
Cc1nc(N)sc1-c1ccnc(Nc2ccc(N3CCOCC3)cc2)n1,,18.7 µM (active)
COc1cc2ncnc(-n3nc(-c4ccccn4)nc3N)c2cc1OC,-11.7% (inactive),
O=C1NC(=O)C(=Cc2ccc3nccnc3c2)S1,-7.49% [at 16.1 µM] (inactive),
Nc1ncnc2ccccc12,,23.5 µM (active)
CC=CCC=CCCC(=O)[C@H]1O[C@@H]1C(N)=O,31.2% (inactive),
CON=C(C(=O)N[C@@H]1C(=O)N2C(C(=O)OCOC(=O)C(C)(C)C)=C(C=Cc3scnc3C)CS[C@H]12)c1csc(N)n1,21.3% (inactive),
O=C(OCC#CCSc1nnc(-c2cccc3ccccc23)o1)c1cc2ccccc2s1,12.3% (inactive),
Cc1ccn(-c2ccc(-c3ncco3)cc2)c(=O)c1-c1ccc2nc(N)ncc2c1,-12.9% (inactive),
O=C(NC1CCOCC1)c1ccc(-c2cc(-c3cn[nH]c3-c3ccccn3)ccn2)cc1,25% (inactive),
CC1(C)Cc2c(sc(NC(=S)NC(=O)c3ccccc3)c2C(=O)O)CO1,30.6% (inactive),
N#CC(=C(N)Sc1ccccc1N)C(C#N)=C(N)Sc1ccccc1N,,18.7 µM (active)
c1cc(-c2sc(-c3ccncc3)c(-c3ccncc3)c2-c2ccncc2)ccn1,14.9% (inactive),
C[C@H](NC(=O)c1sccc1OCc1ccc(Cl)cc1)c1ccccc1,,16.6 µM (active)
COc1ccc2c(Oc3ccc(NC(=O)c4c(C)n(CC(C)(C)O)n(-c5ccccc5)c4=O)nc3)ccnc2c1,-1.68% (inactive),
NS(=O)(=O)c1ccc(NC2=CC(=O)c3ccccc3C2=O)cc1,-14.6% (inactive),

Compound,"activity change, negative = cytotoxic",Potency
CO[C@@H](C(=O)N1Cc2[nH]nc(NC(=O)c3ccc(N4CCN(C)CC4)cc3)c2C1)c1ccccc1,,0.469 µM (active)
CCn1cc(C(=O)O)c(=O)c2ccc(C)nc21,,inactive
N#CC1(c2ccc(NC(=O)c3cccnc3NCc3ccncc3)cc2)CCCC1,0.558% (inactive),
NC(=O)NN=Cc1ccc([N+](=O)[O-])o1,9.51% (inactive),
COCCCCC(=NOCCN)c1ccc(C(F)(F)F)cc1,,20.9 µM (active)
COc1cc(N2CCC(N3CCN(C)CC3)CC2)ccc1Nc1ncnc(Nc2ccccc2S(=O)(=O)C(C)C)n1,,5.26 µM (active)
O=C(Nc1cc(Cl)cc2c1[nH]c1cnccc12)c1cccnc1,-17.6% (inactive),
O=c1c(-c2ccc(O)cc2)coc2cc(O[C@@H]3O[C@H](CO)[C@H](O)[C@H](O)[C@H]3O)ccc12,20.8% (inactive),
COC1CCC(N(C(=O)C2CCC(C)CC2)c2cc(C3=CCCCC3)sc2C(=O)O)CC1 (stereo not given),4.3% (inactive),
C=C1C(=O)OC(CCCCCCCC)C1C(=O)O (stereo not given),11.8% (inactive),
CC(C)(C)C(=O)Oc1ccc2c(c1)nc(NC(=O)c1cccc([N+](=O)[O-])c1)n2CCCO,-11.8% (inactive),
O=C1NC(=O)C(=Cc2cccc(C(F)(F)F)c2)S1,,23.5 µM (active)
CC=CC(=O)N(CC)c1ccccc1C,21.2% (inactive),
CCS(=O)(=O)N1CC(CC#N)(n2cc(-c3ncnc4[nH]ccc34)cn2)C1,,18.7 µM (active)
CC(C)C[C@H](CC(=O)O)C(=O)N[C@@H](Cc1c[nH]c2ccccc12)C(=O)N[C@@H](C)c1ccccc1,6.16% (inactive),
COC[C@@H](c1ccc(C(F)(F)F)cc1)N1CCN(C2(C)CCN(C(=O)c3c(C)ncnc3C)CC2)C[C@H]1C,3.21% (inactive),
CC[C@H]1OC(=O)[C@H](C)[C@@H](O[C@H]2C[C@@](C)(OC)[C@@H](O)[C@H](C)O2)[C@H](C)[C@@H](O[C@@H]2O[C@H](C)C[C@H](N(C)C)[C@@H]2O)[C@](C)(O)C[C@@H](C)CN(C)[C@H](C)[C@@H](O)[C@]1(C)O,16.6% (inactive),
